From PubChem
Rab9 prom act: activators of Rab9 promoter | Potency, µM (series often up to 9.22 µM), most hits filed as activators | Huh7 Rab9 promoter-luciferase reporter, luminescence, 24 h | actives 2.8% (n = 320,000); also: nearly all actives have a fitted effect of over 60% in size
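Luminescence read-out: Huh7 cells stably expressing Rab9-luciferase, treated 24 h with compound at 37 °C, then lysed with luciferase reagent for 10 min at ambient before reading.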
NPC1 promoter act: activators of NPC1 promoter | Huh7 NPC1 promoter luciferase reporter, 24 h | AID 485313 | Potency, µM (top dose mostly 9.22 µM), actives largely listed as activators | actives 2.4% (n = 320,000); also: nearly all actives have a fitted effect of over 60% in size
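Luminescence from an NPC1 promoter-driven luciferase reporter in stably transfected Huh7 cells was measured after 24 h compound treatment at 37 °C, followed by 10 min ambient incubation with luciferase detection reagent.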
ELG1 genotox: genotoxicity induction in ELG1-luciferase HEK293T cells; Potency, µM (doses to about 46 µM), most hits filed as activators; actives 1.3% (n = 330,000); AID 504466; HEK293T ELG1-luciferase reporter, luminescence, 16 h; also: nearly all actives have a fitted effect of over 60% in size
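DMSO vehicle served as control against compound-treated ELG1-luciferase HEK293T cells; exposure lasted 16 hr at 37 °C and 5% CO2, followed by ONE-Glo luminescence detection after 30 min.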
SMN2 splice enh: increases expression of the SMN2 splice variant. HEK293 SMN2-luciferase splicing reporter, luminescence, 30-36 h. Potency, µM (top dose mostly 46.1 µM), usual class: activators. actives 2.8% (n = 210,000). AID 1458; also: nearly all actives have a fitted effect of over 55% in size
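HEK293 cells carry an SMN2 minigene-luciferase reporter in which exon 7 inclusion puts luciferase in frame. Cells were seeded at 2000 cells/well, attached for 10-12 hours, then exposed to compounds for 30-36 hours at 37C before ONE-Glo luminescence.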
ELG1 repair inh: blocks ELG1-dependent DNA repair in HEK293T cells. HEK293T ELG1-luciferase reporter, luminescence, 16 h; DNA damage induced by 5-fluorouridine. Potency, µM (titrated, usually from 46.1 µM), actives largely listed as inhibitors. actives 2.3% (n = 330,000). AID 504467; also: nearly all actives have a fitted effect of over 55% in size
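Reporter activity after DNA damage by 5-fluorouridine is monitored. Compound-treated cells incubate 16 hr at 37 °C, then ONE-Glo is added for 30 min before luminescence reading.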
FLuc modulator: inhibits or activates purified firefly luciferase, miR-21 counter-screen; purified FLuc, Km substrates, luminescence inhibition; Potency, µM (series often up to 57.5 µM), actives largely listed as inhibitors; P08659; actives 6.9% (n = 360,000); also: nearly all actives have a fitted effect of over 55% in size
Target sequence (P08659 whole entry, looked up): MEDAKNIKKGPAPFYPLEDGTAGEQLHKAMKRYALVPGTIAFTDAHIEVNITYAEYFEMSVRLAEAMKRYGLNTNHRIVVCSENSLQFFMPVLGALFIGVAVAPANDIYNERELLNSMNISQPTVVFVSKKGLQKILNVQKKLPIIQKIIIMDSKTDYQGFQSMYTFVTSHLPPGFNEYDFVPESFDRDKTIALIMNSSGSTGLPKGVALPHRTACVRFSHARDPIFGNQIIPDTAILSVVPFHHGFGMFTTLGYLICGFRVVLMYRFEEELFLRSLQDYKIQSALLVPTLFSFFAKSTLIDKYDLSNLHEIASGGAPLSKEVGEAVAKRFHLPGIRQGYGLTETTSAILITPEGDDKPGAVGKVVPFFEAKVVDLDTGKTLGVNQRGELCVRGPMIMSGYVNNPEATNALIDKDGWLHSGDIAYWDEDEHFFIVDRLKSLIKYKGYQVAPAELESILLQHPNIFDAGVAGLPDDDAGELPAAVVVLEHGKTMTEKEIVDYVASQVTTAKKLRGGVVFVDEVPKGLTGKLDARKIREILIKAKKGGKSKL
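Purified P. pyralis luciferase (10nM final) with 10uM D-luciferin and 10uM ATP (Km levels) in 50mM Tris acetate pH 7.5, 10mM Mg acetate, 0.01% Tween-20, 0.05% BSA; qHTS 6-point titration, ~60 µM downward; luminescence read.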
A number is an active result; - = inactive; ? = inconclusive; . = no result shown; [ ] = another dose, or the depositor's remark. Most compounds without a hit are left out; they make up all but 9.4% or so of the library. Calls follow the shape of the dose curve; as a rule, active = well fitted curve in the direction sought with a large enough effect; inconclusive = small, poorly fitted or top-dose-only effect, or another doubt; inactive = no such curve, though single readings can be large; an effect the other way counts as inactive or inconclusive.

SMILES	Rab9 prom act	NPC1 promoter act	ELG1 genotox	SMN2 splice enh	ELG1 repair inh	FLuc modulator
CCOC(=O)c1c(S(=O)(=O)NCC(=O)N2CCN(c3cccc(Cl)c3)CC2)c(C)n(C)c1C	.	.	.	.	.	-
COc1ccc(-c2cc(C(C)=O)c(C)n2CCC(=O)NCc2ccc(F)cc2)cc1	.	.	.	.	.	-
O=C(/C=C/c1cccc(Cl)c1)NCc1cccs1	-	-	-	-	-	?
COc1cc(NC(=O)c2ccc3c(SCC(=O)O)c4c(nc3c2)CCC4)cc(OC)c1OC	-	-	-	.	-	-
COc1cc(OC)c(NC(=O)Nc2cccc(OCc3cc(=O)n4ccccc4n3)c2)cc1Cl	.	.	.	.	.	-
Cc1c(NS(C)(=O)=O)cccc1-c1nc2cccnc2s1	?	?	-	.	?	17µM
CSc1ccccc1C(=O)NCCSc1ccccc1	-	-	?	-	?	-
O=C(Nc1ccc(Cl)cc1)N1CCOC12CCC1(CC2)OCCO1	-	-	-	-	-	17µM
CCCCCc1ccc(OCCCC[n+]2cccc(C)c2)c(CCCCC)c1	-	-	-	.	-	-
CCOC(=O)c1sc(NC(=O)c2ccc3ncsc3c2)nc1C	-	-	2.3µM	2.8µM	?	0.95µM
N#C/C(=C\c1ccc(OC(=O)c2ccc(Cl)s2)cc1)c1nc2ccccc2[nH]1	?	-	?	18µM	?	-
CCc1cccc(NC(=O)CCS(=O)(=O)c2cc3c4c(c2)CCN4C(=O)CC3)c1	.	.	.	.	.	-
COc1ccc(NC(=O)Cn2c(=O)n(Cc3ccccc3)c(=O)c3oc4ccccc4c32)cc1Cl	.	.	.	.	.	2.39µM
COc1ccc(CC(=O)N2CCc3cc(OC)c(OC)cc3C2COc2cc(C)cc(C)c2)cc1OC (configuration not stated)	.	.	.	.	.	-
Cn1c(-c2ccc3c(c2)OCO3)cnc1NCc1ccccc1Cl	?	-	-	?	?	12µM
Cc1cc(=O)[nH]c(SCCOc2ccc3c(c2)CCC3)n1	.	.	.	13µM	.	7.6µM
COc1cc(OC)cc(C(=O)NCCOc2ccccc2)c1	1µM	1.6µM	12µM	-	?	?
CCCN(C(=O)Nc1cn(CC(C)C)c(=O)c2ccccc12)c1ccc(F)cc1	.	.	.	.	.	-
O=C(CSc1nc2ccccc2o1)NCc1ccc2c(c1)OCO2	-	-	20.6µM	?	?	?
COc1ccc(CNc2ccc3c(c2)ncn3C)cc1OC	-	-	-	.	-	-
CN(C)S(=O)(=O)c1ccc(-c2csc(N/N=C/c3ccc(O)cc3)n2)cc1	-	-	?	.	?	11µM
COc1cc(CCC(C)=O)ccc1OC(=O)c1c(F)cccc1Cl	2.5µM	?	?	.	?	12µM
Cc1cccc(C(=O)Nc2cccc(OC(=O)c3cccc(C)c3)c2)c1	-	-	?	-	?	-
O=C(CCc1nnc(CCCc2ccccc2)o1)N1CCCCCC1	?	?	?	.	?	21.3µM
O=C(Nc1ccc2nc(-c3ccc4nc[nH]c4c3)[nH]c2c1)c1cccs1	-	-	-	-	-	21µM
SMILES	Rab9 prom act	NPC1 promoter act	ELG1 genotox	SMN2 splice enh	ELG1 repair inh	FLuc modulator
O=C(Nc1nc2c(Cl)cccc2s1)c1ccc(Br)o1	-	-	-	.	-	?
OC1CCCN(c2c3c(nc4cc(-c5cccc(Cl)c5)nn24)CCC3)C1 (configuration not stated)	-	-	-	-	21µM	-
O=c1oc(-c2cccc(S(=O)(=O)N3CCOCC3)c2)nc2ccccc12	-	-	-	-	-	-
O=C(NCCc1ccccc1)c1cccs1	2.82µM	2.82µM	2.91µM	11.2µM	?	10.7µM
CCc1ccc(NC(=O)c2noc3c2CCc2ccccc2-3)cc1	?	-	?	-	?	11µM
COc1ccccc1N1CCN(C(=O)Cn2ncc3c2-c2cc(C)ccc2OC3)CC1	.	.	.	-	.	-
COC(=O)CSc1nc2ccc(N)cc2s1	-	-	-	-	-	27µM
O=C(O)c1cc(N/N=C/c2ccncc2)ccc1Cl	-	-	-	.	-	9.5µM
Cc1ccc(Nc2ncnc(-n3cccc3)n2)cc1Cl	3.16µM	?	?	.	?	2.69µM
O=C(NCCc1cccnc1)c1cc(COc2ccc(F)cc2Cl)on1	-	-	-	.	-	19µM
Oc1[nH]c2ccccc2c1N=Nc1ccccc1	?	-	?	.	?	6µM
CSc1nc2ccc(NC(=O)CSc3nnc(N)s3)cc2s1	-	-	?	-	?	21.3µM
C=CCN1c2ccccc2[C@]23C[C@@H](C(=O)OC)N(C(=O)COCc4ccccc4)C2=NC(C(=O)OC)=C(C(=O)OC)[C@H]13	.	.	.	-[9.22 µM]	.	.
CC1Cc2cc(S(=O)(=O)NCc3ccccc3Cl)ccc2N1C(=O)C1CCC1 (configuration not stated)	.	.	.	.	.	-
CC1=NN(c2ccccc2)C(=O)/C1=C/c1c(O)n(-c2ccc(F)cc2)[nH]c1=O	-	-	?	-[1.84 µM]	?	0.601µM
CC(=O)Nc1ccc(NC(=O)COC(=O)c2c3c(nc4ccccc24)CCN(Cc2ccccc2)C3)cc1	-	-	-	.	2.3µM	8.5µM
Cc1ccc(C(=O)OCC(=O)Nc2sccc2C(N)=O)cc1NC(=O)c1ccco1	-	-	-	-	8.2µM	-
CC(=Nc1ccccc1)c1sc2ccccc2c1O	?	-	2.91µM	11.2µM	?	1.51µM
COc1cc(C2Nc3cc(Cl)c(S(N)(=O)=O)cc3S(=O)(=O)N2)ccc1OCc1ccccc1 (configuration not stated)	-	-	16µM	-	?	?
O=c1[nH]c2ccccc2cc1-c1noc(-c2cccnc2)n1	-	-	-	-	-	?
Cn1cc(Cl)c(C(=O)Nc2cccc(Cl)c2Cl)n1	-	-	-	-	?	-
CC(=O)c1sc(Nc2ccccn2)nc1C	-	-	?	-	?	?
Cc1ccc(C)c(NC(=O)CCc2nc(-c3ccc(C(C)(C)C)cc3)no2)c1	.	.	.	-	.	2.1µM
Cc1ccc2oc(C(=O)N3CCN(c4cccc(C)n4)CC3)c(C)c2c1	-	-	-	.	?	?
COc1ccc(N2Cc3cccc(C(=O)Nc4ccc(C)cc4)c3C2=O)cc1	.	.	.	-	.	-
SMILES	Rab9 prom act	NPC1 promoter act	ELG1 genotox	SMN2 splice enh	ELG1 repair inh	FLuc modulator
CCOc1ccc(-c2nc(SC(C(C)=O)C(=O)N(C)C)c3c(=O)n(C)c(=O)n(C)c3n2)cc1 (configuration not stated)	.	.	.	.	.	-
COc1ccc(NC(=O)c2oc3ccc(S(=O)(=O)N4CCC5(CC4)OCCO5)cc3c2C)cc1	-	-	-	-	5.8µM	-
CCN(CC)CCCNC(=O)c1cnc(SC)nc1-c1ccccc1	.	.	.	.	.	-
Oc1ccc(-c2nccc(-c3ccc(F)cc3)n2)cc1	?	?	?	.	?	13.5µM
CSc1ccc(/C=N/Nc2ccc(Cl)c(C(=O)O)c2)cc1	?	0.1µM	?	1.8µM	?	0.54µM
CCOC(=O)COc1ccccc1/C=C1/NC(=O)NC1=O	-	-	-	-	-	-
CCOC(=O)c1cnn(-c2cc(Oc3ccccc3C)ncn2)c1N	-	-	-	?	-	?
